Assay results reported in PubChem BioAssay (Tox21).
Values without a mark were called inactive. Results filed as inconclusive are left out. A call without a number means that no potency is given here. The source made the active and inactive calls. Unless noted, calls follow the shape of the full dose curve.

Columns and labels:
[1] = Nuclear factor erythroid 2-related factor 2/antioxidant responsive element (Nrf2/ARE) small molecule agonists: qHTS cell viability counter screen in human keratinocytes (AID 1919968; active = well fitted curve in the direction sought with a large enough effect in the repeat runs; an effect the other way counts as inactive or inconclusive; also: nearly all actives have a fitted effect of over 55% in size; also: potency is read from the fitted curve at half-maximal effect)
Summary of the method: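 After a 5 h attachment period, ARE-reporter keratinocytes were dosed with compounds in DMSO and then cultured 23 h at 37 C. Cell viability came from CellTiter-Fluor signal read after a further 1 h.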

[2] = Nuclear factor erythroid 2-related factor 2/antioxidant responsive element (Nrf2/ARE) small molecule agonists: luciferase reporter gene qHTS assay in human keratinocytes (AID 1919969); also: nearly all actives have a fitted effect of over 35% in size
[3] = target: Gonadotropin-releasing hormone receptor (Homo sapiens) (UniProt P30968); assay: Human gonadotropin-releasing hormone receptor (GnRHR) small molecule agonists, calcium flux assay in GnRHR-HEK293 cells (AID 1920063); also: nearly all actives have a fitted effect of over 35% in size
Summary of the method: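 We seeded human GnRHR-expressing HEK293 cells for 18 hours, loaded them with calcium dye for an hour at 37 C, added test compounds, and recorded fluorescence intensity kinetically for three minutes.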

[4] = target: KiSS-1 receptor (Homo sapiens) (UniProt Q969F8); assay: Human kisspeptin (KISS1R) small molecule agonists, calcium flux assay in KISS1R-HEK293 cells (AID 1920064; active = well fitted curve in the direction sought with a large enough effect in the repeat runs; an effect the other way counts as inactive or inconclusive)
Summary of the method: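 Kinetic calcium assay, 1 s sampling over 3 min at Ex/Em 480/540, in HEK293 cells engineered with human KISS1R; compounds delivered in DMSO after 1 h dye loading.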

[5] = G protein-coupled receptor (GPCR) small molecule agonists, calcium flux assay: HEK293 wild type cell line counter screen (AID 1920065)
Summary of the method: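 Calcium-sensitive dye, loaded 1 h at 37 C into cells cultured 18 h, reports compound-evoked calcium release as fluorescence (Ex/Em 480/540), measured over 3 min. Agonist mode; 15-point titrations, triplicate.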

[6] = p53 small molecule agonists, cell-based qHTS assay with human liver microsomes: qHTS cell viability counter screen (AID 1963579); also: nearly all actives have a fitted effect of over 45% in size; also: potency is read from the fitted curve at half-maximal effect
Summary of the method: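 After the 460/530 nm beta-lactamase read, CellTiter-Glo was added to the same wells and luminescence measured after 30 min at room temperature, giving viability of p53RE-bla cells treated 16 h with compounds plus microsomes and NADPH.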

[7] = p53 small molecule agonists, cell-based qHTS assay with rat liver microsomes: qHTS cell viability counter screen (AID 1963580); also: nearly all actives have a fitted effect of over 45% in size
Summary of the method: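 p53RE-bla HCT-116 cells (4,000/well) rested 5 h at 37 C, then given Tox21 compounds in DMSO with rat liver microsomes (0.5 mg/mL final) plus NADPH (0.5 mg/mL final) for 16 h at 37 C. Viability read by CellTiter-Glo luminescence after 30 min at room temperature.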

[8] = p53 small molecule agonists, cell-based qHTS assay: qHTS cell viability counter screen (AID 1963581); also: nearly all actives have a fitted effect of over 45% in size
Summary of the method: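 Following 5 h attachment, HCT-116 p53RE-bla cells took up compound for 16 h at 37 C; the reporter was read with B/G FRET substrate (2 h RT), and viability then via CellTiter-Glo ATP luminescence.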

[9] = p53 small molecule agonists, cell-based qHTS assay (AID 1963582; active = well fitted activation curve with a large enough effect in the signal ratio in the repeat runs, not every such curve was filed as active; the % refers to the signal ratio)
Summary of the method: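 In this cell-based concentration-response screen, a p53 response element drives beta-lactamase; cells received DMSO-borne compounds after 5 h culture and were incubated a further 16 h before FRET substrate development.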

[10] = target: Muscarinic acetylcholine receptor M1 (Homo sapiens) (UniProt P11229); assay: Cholinergic receptor muscarinic 1 (CHRM1) small molecule antagonists, cell-based qHTS assay (AID 1963588); also: nearly all actives have a fitted effect of over 40% in size
Summary of the method: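 CHRM1-CHO calcium-flux assay, antagonist mode. Cells were seeded 18 h, dye-loaded 1 h at 37 C and given compound for 5 min at RT, then acetylcholine was added at 50nM. FDSS fluorescence was read 3 min; 15 concentrations, three runs.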

[11] = target: Muscarinic acetylcholine receptor M1 (Homo sapiens) (UniProt P11229); assay: Cholinergic receptor muscarinic 1 (CHRM1) small molecule agonists, cell-based qHTS assay (AID 1963589); also: nearly all actives have a fitted effect of over 35% in size
Summary of the method: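 Measures agonist-induced intracellular calcium rise. Stable human CHRM1 CHO line, 1 h dye load at 37 C, compounds from DMSO, kinetic fluorescence read.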

[12] = cAMP Responsive Elements (CRE) small molecule agonists, cell-based qHTS assay (AID 1963590)
Summary of the method: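 A CRE-responsive beta-lactamase reporter in HEK 293T cells was used. Treatment ran 3 h at 37 C; detection used LiveBLAzer B/G FRET substrate for 2 h at room temperature.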

[13] = cAMP Responsive Elements (CRE) small molecule antagonists, cell-based qHTS assay (AID 1963591; active = well fitted inhibition curve with a large enough effect in the signal ratio in the repeat runs, not every such curve was filed as active; the % refers to the signal ratio; also: potency is read from the fitted curve at half-maximal effect)
Summary of the method: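 HEK293T cells carrying a CRE-driven beta-lactamase reporter receive compound and NKH477 (0.25 uM final) for 3 h. Fluorescence from LiveBLAzer B/G FRET substrate is read after 2 h at room temperature.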

[14] = target: Beta-2 adrenergic receptor (Homo sapiens) (UniProt P07550); assay: Adrenergic beta2 receptor (ADRB2) small molecule antagonists, cell-based qHTS assay (AID 1963592); also: series mostly up to about 92 µM; nearly all actives have a fitted effect of over 50% in size
Summary of the method: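 Cells (CHO, stable ADRB2 overexpression) incubated 18-20hr at 37C; compounds added from DMSO; agonist mix (1nM isoproterenol, 100uM IBMX, 25uM Ro-20-1724) added; 0.5hr RT; d2-cAMP and anti-cAMP-cryptate added; 1hr RT; 665/615 nm read.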

[15] = target: D(2) dopamine receptor (Homo sapiens) (UniProt P14416); assay: Dopamine D2 receptor (DRD2) small molecule agonists, cell-based qHTS assay (AID 1963594); also: nearly all actives have a fitted effect of over 35% in size; also: potency is read from the fitted curve at half-maximal effect
Summary of the method: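 HEK293 cells stably expressing DRD2 were cultured 24 h at 37 C, then given Ro20-1724 (0.1 mM final) and compounds for 10 min at room temperature. NKH477 (200nM) was then added for 30 min. cAMP was read by HTRF.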

[16] = target: D(2) dopamine receptor (Homo sapiens) (UniProt P14416); assay: Dopamine D2 receptor (DRD2) small molecule antagonists, cell-based qHTS assay (AID 1963595; active = well fitted inhibition curve with a large enough effect in the signal ratio in the repeat runs, with a control signal flat; the % refers to the signal ratio; also: potency is read from the fitted curve at half-maximal effect)
Summary of the method: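 HEK293 cells stably expressing DRD2 were preincubated with 0.1 mM Ro20-1724, then with compound for 10 min at room temperature. Cells were stimulated with 200 nM NKH477 plus 12 nM quinpirole for 30 min, and cAMP was read by HTRF.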

[17] = p53 small molecule agonists, cell-based qHTS assay with rat liver microsomes (AID 1963578)
Summary of the method: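 Metabolic activation is supplied by rat liver microsomes with NADPH (each 0.5 mg/mL final). p53RE-bla cells incubate with compound 16 h at 37 C; reporter activity is measured by LiveBLAzer fluorescence.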

[18] = target: 5-hydroxytryptamine receptor 2A (Homo sapiens) (UniProt P28223); assay: 5-hydroxytryptamine receptor 2A (HTR2A) small molecule antagonists, cell-based qHTS assay (AID 1963586); also: nearly all actives have a fitted effect of over 45% in size
Summary of the method: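 Antagonist-mode intracellular calcium assay: DOI (4 nM) added after 5 min compound pre-incubation at room temperature to dye-loaded HTR2A-CHO cells. Fluorescence followed for 3 min, sampled every second.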

[19] = target: 5-hydroxytryptamine receptor 2A (Homo sapiens) (UniProt P28223); assay: 5-hydroxytryptamine receptor 2A (HTR2A) small molecule agonists, cell-based qHTS assay (AID 1963587); also: nearly all actives have a fitted effect of over 30% in size
Summary of the method: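 HTR2A-CHO cells, plated 18 h at 37 C/5% CO2, dye-loaded 1 h at 37 C; compounds in DMSO added by pin tool (agonist mode). Intracellular calcium flux read as kinetic fluorescence on FDSS over 2 min at 1 s intervals.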

Beta-2 adrenergic receptor (Homo sapiens), sequence (P07550 whole entry, looked up): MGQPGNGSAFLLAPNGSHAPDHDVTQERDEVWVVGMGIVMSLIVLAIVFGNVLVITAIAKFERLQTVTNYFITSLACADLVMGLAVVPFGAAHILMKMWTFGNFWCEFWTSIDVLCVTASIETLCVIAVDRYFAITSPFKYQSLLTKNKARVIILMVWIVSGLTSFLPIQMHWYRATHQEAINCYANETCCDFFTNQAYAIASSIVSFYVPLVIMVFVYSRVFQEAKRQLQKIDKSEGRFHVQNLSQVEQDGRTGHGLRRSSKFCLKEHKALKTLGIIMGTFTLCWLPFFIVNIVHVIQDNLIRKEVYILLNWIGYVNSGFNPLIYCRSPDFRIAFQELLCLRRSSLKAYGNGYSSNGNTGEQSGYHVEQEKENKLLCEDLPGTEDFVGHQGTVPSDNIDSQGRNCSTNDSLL
KiSS-1 receptor (Homo sapiens), sequence (Q969F8 whole entry, looked up): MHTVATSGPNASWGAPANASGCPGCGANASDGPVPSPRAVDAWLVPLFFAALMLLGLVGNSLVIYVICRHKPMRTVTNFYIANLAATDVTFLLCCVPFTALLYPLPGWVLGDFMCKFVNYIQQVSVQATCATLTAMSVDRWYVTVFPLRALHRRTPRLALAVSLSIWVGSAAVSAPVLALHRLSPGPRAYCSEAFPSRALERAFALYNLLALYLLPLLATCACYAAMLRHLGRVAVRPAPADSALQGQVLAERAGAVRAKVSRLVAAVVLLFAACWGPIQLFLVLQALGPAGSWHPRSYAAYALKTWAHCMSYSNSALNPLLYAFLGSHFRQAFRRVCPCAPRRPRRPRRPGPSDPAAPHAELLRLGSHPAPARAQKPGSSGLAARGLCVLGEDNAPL
5-hydroxytryptamine receptor 2A (Homo sapiens), sequence (P28223 whole entry, looked up): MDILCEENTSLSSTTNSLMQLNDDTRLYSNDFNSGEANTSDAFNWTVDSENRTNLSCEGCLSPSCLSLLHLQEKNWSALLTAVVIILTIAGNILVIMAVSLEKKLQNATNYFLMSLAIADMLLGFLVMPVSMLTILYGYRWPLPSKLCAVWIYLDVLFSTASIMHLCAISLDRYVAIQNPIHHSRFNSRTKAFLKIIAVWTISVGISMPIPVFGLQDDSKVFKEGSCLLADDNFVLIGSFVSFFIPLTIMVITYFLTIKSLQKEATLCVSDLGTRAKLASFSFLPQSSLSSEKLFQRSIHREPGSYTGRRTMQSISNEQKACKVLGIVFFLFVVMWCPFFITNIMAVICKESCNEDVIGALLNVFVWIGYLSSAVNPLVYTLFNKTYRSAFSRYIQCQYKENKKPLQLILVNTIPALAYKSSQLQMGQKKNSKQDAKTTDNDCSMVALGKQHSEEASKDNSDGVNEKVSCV
Muscarinic acetylcholine receptor M1 (Homo sapiens), sequence (P11229 whole entry, looked up): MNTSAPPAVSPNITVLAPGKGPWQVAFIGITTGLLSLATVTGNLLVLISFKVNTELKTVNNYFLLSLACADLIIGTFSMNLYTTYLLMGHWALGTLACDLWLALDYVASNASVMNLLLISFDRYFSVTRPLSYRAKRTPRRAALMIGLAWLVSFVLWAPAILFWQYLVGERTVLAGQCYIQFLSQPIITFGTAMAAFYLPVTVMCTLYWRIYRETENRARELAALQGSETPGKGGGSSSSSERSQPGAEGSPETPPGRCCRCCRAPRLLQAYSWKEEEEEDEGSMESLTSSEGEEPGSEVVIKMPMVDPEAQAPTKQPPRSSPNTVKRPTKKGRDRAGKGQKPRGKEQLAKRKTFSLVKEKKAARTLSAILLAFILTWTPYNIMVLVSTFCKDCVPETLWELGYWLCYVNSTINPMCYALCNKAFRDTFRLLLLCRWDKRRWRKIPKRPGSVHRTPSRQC
Gonadotropin-releasing hormone receptor (Homo sapiens), sequence (P30968 whole entry, looked up): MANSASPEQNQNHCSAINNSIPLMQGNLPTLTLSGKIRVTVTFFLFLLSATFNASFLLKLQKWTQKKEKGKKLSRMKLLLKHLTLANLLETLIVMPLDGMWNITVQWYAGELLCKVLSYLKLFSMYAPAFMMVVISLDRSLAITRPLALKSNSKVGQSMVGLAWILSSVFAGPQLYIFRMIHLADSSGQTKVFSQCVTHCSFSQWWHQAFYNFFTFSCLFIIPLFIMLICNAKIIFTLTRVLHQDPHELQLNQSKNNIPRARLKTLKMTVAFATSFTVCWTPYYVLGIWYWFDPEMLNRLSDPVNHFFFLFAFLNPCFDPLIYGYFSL
D(2) dopamine receptor (Homo sapiens), sequence (P14416 whole entry, looked up): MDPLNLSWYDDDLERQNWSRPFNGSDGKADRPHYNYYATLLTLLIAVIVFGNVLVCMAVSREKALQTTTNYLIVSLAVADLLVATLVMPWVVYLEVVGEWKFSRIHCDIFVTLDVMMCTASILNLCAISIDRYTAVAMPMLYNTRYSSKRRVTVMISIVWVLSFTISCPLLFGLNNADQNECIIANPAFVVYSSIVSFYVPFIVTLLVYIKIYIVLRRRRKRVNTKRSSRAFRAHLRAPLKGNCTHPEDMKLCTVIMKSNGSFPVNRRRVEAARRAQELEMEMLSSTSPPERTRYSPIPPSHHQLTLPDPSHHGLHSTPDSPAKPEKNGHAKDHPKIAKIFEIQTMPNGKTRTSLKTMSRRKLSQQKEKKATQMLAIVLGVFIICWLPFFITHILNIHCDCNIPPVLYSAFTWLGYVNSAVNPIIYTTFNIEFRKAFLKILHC

Question: For `C=C(C)C1CC=C(C)C(O)C1` (centres undefined), which Potency [1] is on record?
Answer: inactive

Question: And the Potency [2]?
Answer: inactive

Question: What about the Potency [3] of the same compound?
Answer: inactive

Question: And the outcome [4]?
Answer: inactive

Question: And the outcome [5]?
Answer: inactive

Question: And the Potency [6]?
Answer: inactive

Question: What about the Potency [7] of the same compound?
Answer: inactive

Question: And the Potency [8]?
Answer: inactive

Question: What about the Potency [9] of the same compound?
Answer: inactive

Question: And the Potency [10]?
Answer: inactive

Question: And the Potency [11]?
Answer: inactive

Question: And the Potency [12]?
Answer: inactive

Question: What about the Potency [13] of the same compound?
Answer: inactive

Question: And the Potency [14]?
Answer: inactive

Question: And the Potency [15]?
Answer: inactive

Question: And the Potency [16]?
Answer: inactive

Question: With `CCCCCCCCCOC(=O)c1ccc(O)cc1` as the compound, how does the Potency [1] read?
Answer: 26.9 µM (active)

Question: What about the Potency [2] of the same compound?
Answer: inactive

Question: And the Potency [3]?
Answer: inactive

Question: What about the outcome [4] of the same compound?
Answer: inactive

Question: And the outcome [5]?
Answer: inactive

Question: What about the Potency [17] of the same compound?
Answer: inactive

Question: What about the Potency [6] of the same compound?
Answer: 18 µM (active)

Question: And the Potency [18]?
Answer: inactive

Question: What about the Potency [11] of the same compound?
Answer: inactive

Question: And the Potency [12]?
Answer: inactive

Question: And the Potency [13]?
Answer: 21.4 µM (active)

Question: What about the Potency [14] of the same compound?
Answer: inactive

Question: And the Potency [15]?
Answer: inactive

Question: Which Potency [1] does the source give for `O=C(O)c1cc(C(=O)O)c(C(=O)O)cc1C(=O)O` here?
Answer: inactive

Question: What about the Potency [2] of the same compound?
Answer: inactive

Question: And the Potency [3]?
Answer: inactive

Question: And the outcome [4]?
Answer: inactive

Question: And the outcome [5]?
Answer: inactive

Question: And the Potency [17]?
Answer: inactive

Question: And the Potency [7]?
Answer: inactive

Question: What about the Potency [8] of the same compound?
Answer: inactive

Question: And the Potency [18]?
Answer: inactive

Question: And the Potency [19]?
Answer: inactive

Question: What about the Potency [10] of the same compound?
Answer: inactive

Question: And the Potency [12]?
Answer: inactive

Question: And the Potency [13]?
Answer: inactive

Question: And the Potency [14]?
Answer: inactive

Question: What about the Potency [15] of the same compound?
Answer: inactive

Question: What about the Potency [16] of the same compound?
Answer: inactive

Question: With `C=C[Si](C)(C)Cl` as the compound, how does the activity change, negative = cytotoxicity [1] read?
Answer: -0.368% [at 8.39 µM]

Question: What about the activity, positive = activation [2] of the same compound?
Answer: -0.9% [at 8.39 µM]

Question: What about the activity change [3] of the same compound?
Answer: -0.471% [at 5.22 µM, stronger effect = higher value]

Question: What about the activation [4] of the same compound?
Answer: -1.18% [at 6.97 µM]

Question: What about the activation [5] of the same compound?
Answer: 0.126% [at 5.23 µM]

Question: And the activation [17]?
Answer: 0.959% [at 5.99 µM]

Question: What about the activity change, negative = cytotoxicity [6] of the same compound?
Answer: -13% [at 5.99 µM]

Question: What about the activity change, negative = cytotoxicity [8] of the same compound?
Answer: -0.14% [at 5.99 µM]

Question: And the activation [9]?
Answer: 0.341% [at 5.99 µM]

Question: And the activity, negative = inhibition [18]?
Answer: -2.68% [at 5.62 µM]

Question: And the activation [19]?
Answer: -0.8% [at 7.02 µM]

Question: And the activation [11]?
Answer: 0.156% [at 6.97 µM]

Question: What about the activation [12] of the same compound?
Answer: 0.4% [at 8.39 µM]

Question: And the activity change, negative = inhibition [13]?
Answer: -10% [at 8.39 µM]

Question: And the activity change, negative = inhibition [14]?
Answer: 2.31% [at 8.39 µM]

Question: And the activation [15]?
Answer: 0.612% [at 8.39 µM]

Question: And the activity change, negative = inhibition [16]?
Answer: 6.57% [at 8.38 µM]

Question: What does the source list for `CCCCC(CC)COC(=O)c1ccccc1O` (centres undefined)?
Answer: Potency [1]: inactive; Potency [2]: inactive; Potency [3]: inactive; outcome [4]: inactive; outcome [5]: inactive; Potency [17]: inactive; Potency [6]: inactive; Potency [8]: inactive; Potency [9]: inactive; Potency [18]: inactive; Potency [19]: inactive; Potency [10]: inactive; Potency [11]: inactive; Potency [12]: inactive; Potency [13]: inactive; Potency [14]: inactive; Potency [15]: inactive; Potency [16]: inactive

Question: What does the source list for `CC(CCc1ccc(O)cc1)NCCc1ccc(O)c(O)c1` (centres undefined)?
Answer: Potency [1]: inactive; Potency [2]: inactive; Potency [3]: inactive; outcome [4]: inactive; outcome [5]: inactive; Potency [17]: inactive; Potency [7]: inactive; Potency [13]: inactive; Potency [14]: inactive; Potency [15]: 77.9 nM (active); Potency [16]: 10.6 µM (active)

Question: What does the source list for `CNCc1ccccc1`?
Answer: Potency [1]: inactive; Potency [2]: inactive; Potency [3]: inactive; outcome [4]: inactive; outcome [5]: inactive; Potency [17]: inactive; Potency [6]: inactive; Potency [8]: inactive; Potency [9]: inactive; Potency [18]: inactive; Potency [19]: inactive; Potency [10]: inactive; Potency [11]: inactive; Potency [13]: inactive; Potency [14]: inactive; Potency [15]: inactive; Potency [16]: inactive

Question: Which Potency [1] does the source give for `CC(=O)c1ccc(C(C)=O)cc1` here?
Answer: inactive

Question: What about the Potency [2] of the same compound?
Answer: inactive

Question: What about the Potency [3] of the same compound?
Answer: inactive

Question: What about the outcome [4] of the same compound?
Answer: inactive

Question: And the outcome [5]?
Answer: inactive

Question: What about the Potency [17] of the same compound?
Answer: inactive

Question: What about the Potency [6] of the same compound?
Answer: inactive

Question: And the Potency [7]?
Answer: inactive

Question: And the Potency [18]?
Answer: inactive

Question: And the Potency [10]?
Answer: inactive

Question: What about the Potency [11] of the same compound?
Answer: inactive

Question: What about the Potency [12] of the same compound?
Answer: inactive

Question: What about the Potency [13] of the same compound?
Answer: inactive

Question: And the Potency [14]?
Answer: inactive

Question: And the Potency [15]?
Answer: inactive

Question: What about the Potency [16] of the same compound?
Answer: inactive
